Experimental findings from PubChem BioAssay (Tox21) are described below.

The nature of assay [1]: qHTS assay to identify small molecule antagonists of the estrogen receptor alpha (ER-alpha) signaling pathway using the BG1 cell line in the presence of 0.1 nM 17-beta-estradiol - cell viability counter screen (AID 1259241). Also: nearly all actives have a fitted effect of over 40% in size. Summed up:
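The cell line endogenously expresses full-length ER-alpha and carries four EREs driving luciferase. Cells are cultured 5 days hormone-free, treated 22 hr with compounds and 0.1 nM estradiol, then viability is read by fluorescence.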
A general note: In qHTS, concentration-response curves come from the screen itself.

Assay [2] in a line: qHTS assay to identify small molecule antagonists of the androgen receptor (AR) signaling pathway using the MDA cell line in the presence of 0.5 nM R1881 - cell viability counter screen (AID 1259242). Also: nearly all actives have a fitted effect of over 45% in size. A digest of the protocol:
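Cells seeded at 3,000/well and allowed 5 hr at 37C, 0% CO2 before compound transfer and R1881 (0.5 nM final) addition; 16 hr later, live-cell protease fluorescence indicated cytotoxicity.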

Assay [3] is described as follows: qHTS assay to identify small molecule HDAC inhibitors (AID 1259364). Also: potency is read from the fitted curve at half-maximal effect.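 Also: wild-type HCT-116 cells with endogenous class I/II HDAC activity; nearly all actives have a fitted effect of over 45% in size.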 A digest of the protocol:
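HCT-116 wt cells, 1,500/well, overnight attach. Compounds (DMSO) 2 h, 37 °C. HDAC-Glo I/II, 30 min RT. Luminescence.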

A short description of assay [4]: qHTS assay to identify small molecule HDAC inhibitors - cell viability counter screen (AID 1259365). Also: series mostly up to about 92 µM; nearly all actives have a fitted effect of over 50% in size. A digest of the protocol:
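Viability readout: CellTiter-Glo luminescence. Wild-type HCT-116 cells, 2hr compound treatment following overnight attachment at 37 C.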

Assay [5] can be described thus: qHTS assay to identify small molecule agonists of the sonic hedgehog signaling (Shh) pathway - cell viability counter screen (AID 1259366). Also: nearly all actives have a fitted effect of over 50% in size. Summed up: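 Viability measured fluorometrically (CellTiter-Fluor, 1hr, 37C) in 3T3 Gli1-Luc reporter cells after 23hr compound exposure within a 24hr incubation at 37C/5% CO2.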
The nature of assay [6]: qHTS assay to identify small molecule antagonists of the sonic hedgehog signaling (Shh) pathway - cell viability counter screen (AID 1259367). Also: nearly all actives have a fitted effect of over 55% in size. A digest of the protocol: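 Fluorescence read-out (CellTiter-Fluor, 1 hr at 37C) taken after 23 hr compound treatment of 3T3 Gli1-Luc cells stimulated with conditioned medium. Cells were seeded at 2,000 per well and pre-incubated 4 hr.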

Assay [7] can be described thus: qHTS assay to identify small molecule agonists of the sonic hedgehog signaling (Shh) pathway (AID 1259368; calls by dose curve;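 also: NIH/3T3-derived 3T3Gli1-Luc cells carrying a stable Gli1-driven firefly luciferase reporter; series mostly up to about 92 µM; nearly all actives have a fitted effect of over 15% in size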). Summed up: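 Following a 24 hr incubation with DMSO-dissolved compounds at 37 C, 5% CO2, Gli1-Luc NIH/3T3-derived cells received luciferase reagent for 30 min at room temperature prior to luminescence measurement.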
The nature of assay [8]: qHTS assay to identify small molecule antagonists of the sonic hedgehog signaling (Shh) pathway (AID 1259369; calls by dose curve; also: nearly all actives have a fitted effect of over 45% in size; also: potency is read from the fitted curve at half-maximal effect). Summed up:
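Read-out is luminescence from a firefly luciferase gene controlled by the Gli1 response element, in 3T3Gli1-Luc cells pre-incubated 4hr then exposed to compounds and conditioned medium for 24hr.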

The nature of assay [9]: qHTS assay to identify small molecule agonists of the androgen receptor (AR) signaling pathway in the presence of an antagonist - cell viability counter screen (AID 1259379).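 Also: MDA-kb2 human breast cancer cells carrying an MMTV luciferase reporter; series mostly up to about 92 µM; nearly all actives have a fitted effect of over 25% in size.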 Summed up: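 Each compound was tested at 15 concentrations on MDA-kb2 cells in the presence of 3.0uM nilutamide. Viability was measured by CellTiter-Fluor fluorescence after a 16 hr incubation at 37C in a CO2-free atmosphere.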

Assay [10] in a line: qHTS assay to identify small molecule agonists of the estrogen receptor beta (ER-beta) signaling pathway - cell viability counter screen (AID 1259380). Also: nearly all actives have a fitted effect of over 30% in size. Also: potency is read from the fitted curve at half-maximal effect. A digest of the protocol: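 Compounds dissolved in DMSO were pin-transferred onto ER-beta-UAS-bla HEK293T cells that had settled 6 hr, and exposure ran 16 hr at 37C. Following the reporter read, CellTiter-Glo luminescence after 30 min at room temperature indicated cytotoxicity.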

Assay [11] can be described thus: qHTS assay to identify small molecule antagonists of the estrogen receptor beta (ER-beta) signaling pathway - cell viability counter screen (AID 1259382). Also: series mostly up to about 92 µM; nearly all actives have a fitted effect of over 55% in size. A digest of the protocol: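 CellTiter-Glo ATP luminescence measured after the LiveBLAzer read in the same wells; ER-beta-UAS-bla HEK293T cells, 16 hr compound treatment with 1nM 17-beta-estradiol agonist at 37C, 5% CO2.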

In assay [12] the target is Estrogen receptor (Homo sapiens) (UniProt P03372). As to the kind of experiment: qHTS assay to identify small molecule agonists of the estrogen receptor alpha (ER-alpha) signaling pathway in the presence of an antagonist (AID 1259383; calls by dose curve; also: top concentration of the series differs between compounds; nearly all actives have a fitted effect of over 15% in size). A digest of the protocol: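 Luminescent ERE-luciferase reporter, VM7Luc4E2 cells (endogenous ER-alpha); 10.0nM ICI-182,780 final; 15-point compound titration; 22hr at 37C; ONE-Glo, 30min RT.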

Assay [13] in a line: qHTS assay to identify small molecule phospholipidosis (PLD) inducers (AID 1259344; active = well fitted curve in the direction sought with a large enough effect; an effect the other way counts as inactive or inconclusive). A digest of the protocol:
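Read-out is LipidTOX Red fluorescence (ex 595/em 615) imaged in HepG2 cells after 24 h compound exposure at 37 C, with Hoechst nuclear counterstain (ex 352/em 461) allowing per-cell normalisation.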

Assay [14] concerns the target Estrogen receptor beta (Homo sapiens) (UniProt Q92731). In words: qHTS assay to identify small molecule agonists of the estrogen receptor beta (ER-beta) signaling pathway (AID 1259377; active = well fitted activation curve with a large enough effect in the signal ratio in the repeat runs, not every such curve was filed as active; the % refers to the signal ratio). Summed up:
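A UAS-controlled beta-lactamase reporter in ER-beta-UAS-bla HEK293T cells reports receptor activation. Compounds act for 16 hr at 37C in 2% charcoal-stripped serum, and a FRET substrate is read by fluorescence after 2 hours.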

Assay [15] has the same target. In words: qHTS assay to identify small molecule antagonists of the estrogen receptor beta (ER-beta) signaling pathway (AID 1259378; active = well fitted inhibition curve with a large enough effect in the signal ratio in the repeat runs, not every such curve was filed as active; the % refers to the signal ratio; also: potency is read from the fitted curve at half-maximal effect). Summed up:
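ER-beta-UAS-bla HEK293T cells in 2% charcoal-stripped FBS medium treated with compound plus 1nM final 17-beta-estradiol for 16 hr at 37C. Beta-lactamase reporter read by FRET substrate fluorescence after 2 hours at room temperature.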

A short description of assay [16]: qHTS assay to identify small molecule agonists or antagonists of the thyroid stimulating hormone receptor (TSHR) signaling pathway - wild type cell line counter screen (AID 1259384; calls by dose curve). A digest of the protocol:
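Wild-type Hek293 cells, 800/well, 18 h at 37C, then compound with Ro20-1724 for 30 min RT. cAMP by HTRF (cAMP-d2/anti-cAMP cryptate), 1 h RT, fluorescence read. 15 concentrations, triplicates.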

For assay [17], the target named is Thyrotropin receptor (Homo sapiens) (UniProt P16473). As to the kind of experiment: qHTS assay to identify small molecule antagonists of the thyroid stimulating hormone receptor (TSHR) signaling pathway (AID 1259385; calls by dose curve; also: nearly all actives have a fitted effect of over 20% in size; also: potency is read from the fitted curve at half-maximal effect). A digest of the protocol:
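TSHR-HEK293 cells (800/well) plated 18 h, then compounds with Ro20-1724 and TSH at 1.5 ng/mL final, 30 min at room temperature. cAMP quantified by HTRF (cAMP-d2/anti-cAMP-cryptate, 1 h); 15 concentrations in triplicate.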

Assay [18] deals with Estrogen receptor (Homo sapiens) (UniProt P03372). In words: qHTS assay to identify small molecule antagonists of the estrogen receptor alpha (ER-alpha) signaling pathway using the BG1 cell line in the presence of 0.1 nM 17-beta-estradiol (AID 1259244). Also: nearly all actives have a fitted effect of over 50% in size. Summed up: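 Luciferase signal from VM7Luc4E2 ERE-reporter cells, co-dosed with test compound and 0.1 nM final 17beta-estradiol for 22 h, read with ONE-Glo.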

A number with no mark means an inactive call. Inconclusive results are not listed. Calls of active or inactive are those of the source. Unless noted, calls follow the shape of the dose curve; as a rule, active = well fitted curve in the direction sought with a large enough effect in the repeat runs; inconclusive = weak or mixed curves; inactive = no such curve, though single readings can be large; an effect the other way counts as inactive or inconclusive.
% is scaled to controls: 0 for no effect and ±100 for the full control effect.

Estrogen receptor (Homo sapiens), sequence (P03372 whole entry, looked up): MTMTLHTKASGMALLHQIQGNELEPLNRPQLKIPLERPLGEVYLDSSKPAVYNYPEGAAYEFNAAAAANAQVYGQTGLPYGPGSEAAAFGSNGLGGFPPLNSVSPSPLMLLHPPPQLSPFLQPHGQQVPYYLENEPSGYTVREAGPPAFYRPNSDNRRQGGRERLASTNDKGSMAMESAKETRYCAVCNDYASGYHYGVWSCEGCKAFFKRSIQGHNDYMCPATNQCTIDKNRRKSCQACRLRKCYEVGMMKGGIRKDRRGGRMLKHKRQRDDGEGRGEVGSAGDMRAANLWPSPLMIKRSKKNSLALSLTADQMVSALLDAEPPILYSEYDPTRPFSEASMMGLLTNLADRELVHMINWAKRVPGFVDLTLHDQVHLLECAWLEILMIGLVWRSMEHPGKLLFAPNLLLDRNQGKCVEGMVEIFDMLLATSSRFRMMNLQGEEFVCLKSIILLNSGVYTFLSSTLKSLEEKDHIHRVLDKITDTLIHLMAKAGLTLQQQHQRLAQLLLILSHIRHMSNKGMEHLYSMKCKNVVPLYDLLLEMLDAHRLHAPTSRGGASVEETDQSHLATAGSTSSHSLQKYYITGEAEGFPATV
Estrogen receptor beta (Homo sapiens), sequence (Q92731 whole entry, looked up): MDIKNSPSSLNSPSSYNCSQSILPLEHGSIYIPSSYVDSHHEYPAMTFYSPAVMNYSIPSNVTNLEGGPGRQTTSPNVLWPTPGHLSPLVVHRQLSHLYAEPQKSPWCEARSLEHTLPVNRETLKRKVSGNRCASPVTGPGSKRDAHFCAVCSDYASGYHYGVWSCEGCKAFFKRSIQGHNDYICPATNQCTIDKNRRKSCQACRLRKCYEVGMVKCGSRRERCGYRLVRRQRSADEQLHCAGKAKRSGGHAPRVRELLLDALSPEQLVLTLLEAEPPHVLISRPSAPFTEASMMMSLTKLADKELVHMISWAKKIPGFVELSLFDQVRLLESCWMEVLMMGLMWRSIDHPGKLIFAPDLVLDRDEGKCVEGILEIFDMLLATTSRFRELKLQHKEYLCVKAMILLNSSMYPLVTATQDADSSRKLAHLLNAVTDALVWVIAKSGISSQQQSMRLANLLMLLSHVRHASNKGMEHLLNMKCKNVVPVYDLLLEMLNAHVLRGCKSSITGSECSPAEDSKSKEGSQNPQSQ
Thyrotropin receptor (Homo sapiens), sequence (P16473 whole entry, looked up): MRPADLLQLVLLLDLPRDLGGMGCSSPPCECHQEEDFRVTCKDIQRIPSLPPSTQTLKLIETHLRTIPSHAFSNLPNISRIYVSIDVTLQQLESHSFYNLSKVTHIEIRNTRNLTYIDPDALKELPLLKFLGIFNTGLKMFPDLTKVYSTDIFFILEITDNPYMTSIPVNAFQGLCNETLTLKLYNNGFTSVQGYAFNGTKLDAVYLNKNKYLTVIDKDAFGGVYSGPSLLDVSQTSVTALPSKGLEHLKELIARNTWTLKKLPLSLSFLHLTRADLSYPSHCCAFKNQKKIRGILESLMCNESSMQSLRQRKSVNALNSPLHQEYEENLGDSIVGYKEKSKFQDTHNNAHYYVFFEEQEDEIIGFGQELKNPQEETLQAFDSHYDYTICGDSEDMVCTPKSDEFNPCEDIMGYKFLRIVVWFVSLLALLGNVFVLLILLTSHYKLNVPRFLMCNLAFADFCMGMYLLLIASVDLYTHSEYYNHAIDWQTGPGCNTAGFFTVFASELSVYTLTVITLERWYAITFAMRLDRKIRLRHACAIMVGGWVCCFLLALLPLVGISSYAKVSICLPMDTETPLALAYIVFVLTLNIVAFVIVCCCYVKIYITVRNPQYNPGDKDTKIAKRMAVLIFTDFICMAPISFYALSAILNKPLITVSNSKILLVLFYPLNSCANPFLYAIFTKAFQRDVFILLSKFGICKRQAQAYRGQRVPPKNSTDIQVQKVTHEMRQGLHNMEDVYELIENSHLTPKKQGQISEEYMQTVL

Take `CC1=CC=C(C(C)C)CC1`: the Potency entry in [1], in assay [2], in assay [3], in assay [4], in assay [5] and in assay [6] was “inactive” each time. Also, the Potency result in [8], in assay [9], in assay [10], in assay [11] and in [12] was “inactive” throughout. The molecule was classed as inactive in assay [7].
In the case of `c1ccc(CNCCNCc2ccccc2)cc1`, the Potency entry in [1], in assay [2], in assay [13], in assay [3], in assay [5] and in assay [6] was “inactive” throughout. Also, the Potency entry in assay [14], in assay [9], in assay [10], in assay [11], in assay [12] and in [16] was “inactive” throughout. Besides, the Potency entry in [17] was “inactive”. For the same molecule, the molecule was classed as inactive in [7]. Further, the Potency in assay [15] was 10.6 µM (active).
Consider `CCOC(=O)C1=C[C@]2(CC)CCCN3CCc4c(n1c1ccccc41)[C@@H]32`, for which the Potency entry in [1], in [2], in [13], in assay [3], in assay [6] and in assay [9] was “inactive” throughout. Also, the Potency entry in assay [11], in [12], in assay [16] and in [17] was “inactive” in each case. Also, in assay [7], the outcome was inactive. In addition, the Potency in assay [10] is 26.6 µM (active).
On to `O=C(OCCc1ccccc1)c1ccccc1`, for which the Potency entry in [1], in assay [2], in assay [18], in assay [6], in assay [8] and in assay [10] was “inactive” throughout. Also, the Potency entry in assay [11], in assay [16] and in assay [17] was “inactive” throughout. Moreover, in [3], the Potency is 9.69 µM (active). Moreover, in assay [7], the molecule was called inactive.
On to `CC1(c2ccccc2)OC(C(=O)O)=CC1=O` (stereo not given), for which the Potency result in assay [1], in assay [2], in assay [13], in assay [5], in assay [6] and in assay [14] was “inactive” each time. In addition, the Potency entry in assay [15], in assay [9], in assay [10], in assay [11] and in assay [16] was “inactive” throughout. The outcome in assay [7] was inactive.
For the molecule `O=C(O)c1ccccc1Cl`, the Potency entry in [1], in [2], in [3], in assay [4], in assay [5] and in assay [6] was “inactive” throughout. Also, the Potency result in [8], in assay [14], in [15], in assay [10] and in [11] was “inactive” each time. Moreover, the outcome in assay [7] was inactive.
Consider `CN(C)CCN(Cc1ccc(Cl)cc1)c1ccccn1`, for which the Potency entry in assay [1], in [2], in assay [3], in [4], in [6] and in assay [9] was “inactive” in each case. Besides, the Potency result in [16] and in [17] was “inactive” in each case. The PLD induction in assay [13] is -3.78% [at 0.137 µM]. For the same molecule, in assay [7], the molecule was classed as inactive. Also, the Potency in assay [10] is 33.5 µM (active).
On to `COc1cc2c(cc1OC)C(C(C(=O)N(CCc1ccc(OC)c(OC)c1OC)CCc1ccc(OC)c(OC)c1OC)c1ccccc1)=NCC2` (stereo not given), for which the Potency entry in assay [1], in [2], in assay [13], in [3], in [4] and in assay [14] was “inactive” each time. Further, the Potency entry in [10], in [11], in assay [16] and in assay [17] was “inactive” each time. Further, the result in [7] was inactive.
Regarding `OC(C#CCN1CCCC1)(c1ccccc1)c1ccccc1`, the Potency result in assay [1], in assay [2], in [13], in assay [3], in assay [4] and in assay [5] was “inactive” in each case. Moreover, the Potency result in assay [9], in assay [10], in assay [11], in assay [16] and in assay [17] was “inactive” each time. Also, the outcome in assay [7] was inactive. Also, in assay [8], the Potency is 3.76 µM (active).
Consider `COc1cc(Cl)ccc1Oc1ccc(Cl)cc1Cl`, for which the Potency result in assay [1], in [2], in [3], in [4], in assay [5] and in assay [6] was “inactive” throughout. In addition, the Potency result in [8], in assay [14], in assay [15], in assay [9], in [10] and in assay [11] was “inactive” in each case. Further, the Potency result in assay [12] and in assay [16] was “inactive” throughout. Besides, the outcome in assay [7] was inactive.
`CCCCCCCN`: the Potency entry in [1], in assay [2], in assay [3], in assay [4], in assay [5] and in assay [6] was “inactive” throughout. Further, the Potency result in assay [8], in assay [14], in assay [15], in assay [9], in [10] and in assay [11] was “inactive” in each case. Moreover, the Potency entry in assay [12], in [16] and in [17] was “inactive” each time. The result in assay [7] was inactive.
As for `COc1cccc(N(C)C(=S)Oc2ccc3c(c2)CCCC3)n1`, the Potency result in [1], in assay [2], in assay [13], in assay [3], in assay [4] and in [5] was “inactive” in each case. Besides, the Potency result in assay [6], in [14], in assay [15], in assay [9], in assay [11] and in assay [12] was “inactive” throughout. The result in assay [7] was inactive.
Regarding `CC(=O)[O][Al][O]C(C)=O`, the Potency entry in [1], in [2], in assay [13], in [3], in assay [4] and in assay [5] was “inactive” in each case. Moreover, the Potency result in assay [6], in assay [8], in [9], in assay [11] and in assay [16] was “inactive” each time. Further, the outcome in assay [7] was inactive.
As to `CCCCCCCCCCCCCCCCCCOS(=O)(=O)O`, the Potency entry in [1], in [2], in assay [3], in [4], in [5] and in assay [6] was “inactive” throughout. The Potency result in assay [8], in assay [14], in [9], in assay [12] and in assay [16] was “inactive” in each case. Moreover, the result in assay [7] was inactive. In addition, the Potency is 48.6 µM (active) in assay [15], 48.6 µM (active) in assay [10] and 68.6 µM (active) in assay [17].
